H9c2 TAG inh = reduces triacylglycerol accumulation in H9c2 cells. inhibition, % at 12.5 µM. AID 651582. 230,000 compounds, 0.66% hits. Nile Red lipid (TAG) fluorescence; cells loaded with 200 µM oleic acid;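 active means pattern-corrected inhibition of lipid staining of at least 50% with the nuclear-stain viability signal not falling by more than 50%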;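 further: 0% = DMSO wells and 100% = triacsin C control wells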
CHT PAM = allosteric activators of human choline transporter CHT; Q9GZV3; CHT-expressing cells, membrane potential dye, choline EC20; stronger effect = higher value; LV-AA mutant CHT in HEK293 cells; B-score at 10 µM; 310,000 compounds, 0.49% hits;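 active means initial fluorescence not abnormally high and integrated response B-score, plate-corrected, over 3 SD above library mean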
Target sequence (Q9GZV3 whole entry, looked up): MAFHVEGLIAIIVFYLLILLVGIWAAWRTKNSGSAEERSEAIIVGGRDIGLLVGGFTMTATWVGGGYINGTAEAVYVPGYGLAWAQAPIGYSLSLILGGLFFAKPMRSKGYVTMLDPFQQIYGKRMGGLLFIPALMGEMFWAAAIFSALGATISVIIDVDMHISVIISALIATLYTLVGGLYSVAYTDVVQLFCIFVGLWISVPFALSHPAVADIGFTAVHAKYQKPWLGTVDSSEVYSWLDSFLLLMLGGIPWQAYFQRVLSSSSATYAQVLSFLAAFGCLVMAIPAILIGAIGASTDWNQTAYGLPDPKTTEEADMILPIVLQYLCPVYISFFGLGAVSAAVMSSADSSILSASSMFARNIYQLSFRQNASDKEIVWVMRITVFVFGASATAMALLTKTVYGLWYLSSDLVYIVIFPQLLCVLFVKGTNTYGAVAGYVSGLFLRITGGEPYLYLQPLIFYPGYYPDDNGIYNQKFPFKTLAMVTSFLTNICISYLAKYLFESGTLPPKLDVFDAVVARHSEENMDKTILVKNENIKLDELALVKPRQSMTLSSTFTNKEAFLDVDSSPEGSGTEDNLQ
CHT inh = inhibitors of human choline transporter CHT; Q9GZV3; CHT-expressing cells, membrane potential dye, choline response; stronger effect = lower value; B-score at 10 µM; 310,000 compounds, 0.86% hits;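 active means B-score over 3 SD under the library average, and starting fluorescence ratio not unusually high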;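 further: choline stimulus applied at its EC90 after an EC20 pre-addition; B-score computed on integrated fluorescence ratio after choline addition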
Kir21 inh = inhibitors of mouse Kir2.1 inward-rectifier potassium channel | P35561 | HEK293-Kir2.1, FluxOR thallium flux fluorescence; stronger effect = lower value | B-score at 10 µM | 310,000 compounds, 0.85% hits | AID 1672;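 active means fluorescence ratio B-score at or below minus 3 SD of library scores, with starting-brightness B-score within 2 SD, cut at about -4.2 in these data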;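 further: channel flux triggered by added potassium and thallium sulfate stimulus; B-score of peak minus minimum fluorescence over baseline after thallium stimulus; more negative B-score means stronger Kir2.1 block with less thallium influx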
CHT activ conf = confirmation of human choline transporter (CHT) activators. AID 504833. shares compounds with CHT PAM. activation, % at 10 µM. CHT-expressing cells, membrane potential dye fluorescence (FDSS); % of choline EC20–EC90 response window; HEK293 expressing CHT LV-AA mutant; choline added at its EC20. 2,500 compounds, 91% hits;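 active means primary screen active, with duplicate mean activation above negative control mean plus 3 SD, cut at about 11% in these data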
HEK293 MP dye = counter-screen for CHT activators: effect in parental HEK293 cells; shares compounds with CHT PAM; membrane potential dye fluorescence (FDSS); measured after EC20 choline addition; ratio readout change at 10 µM, hits read low; 2,500 compounds, 62% hits; AID 623908;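 active means duplicate-averaged ratio beyond 3 SD from buffer wells, up or down, though filed actives are nearly all decreases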
* hit, by the source's call; i = inactive; nt = not tested or not shown. Compounds with a hit are over-represented: about 2% of the library has one in this group of screens.

SMILES | H9c2 TAG inh | CHT PAM | CHT inh | Kir21 inh | CHT activ conf | HEK293 MP dye
COc1cc(OC)c(-c2nc(-c3ccncc3)no2)cc1OC | nt | i | i | 1.02 | 44.7* | -43.4*
CC(C)=CCN1CCN(Cc2ccc(C#CC(C)(C)O)s2)CC1CCO (configuration not stated) | nt | i | i | 0.31 | nt | nt
CCOC(=O)c1cnc2ccc(C)cc2c1N(C)Cc1ccccc1 | nt | i | i | -1.98 | 28.0* | i
Cc1cccc(NC(=O)C2=C(O)c3ccccc3N(C)S2(=O)=O)c1 | -1.4 | i | i | 1.56 | -1.6 | -28*
CCn1cc(S(=O)(=O)c2ccc(OC)cc2)c(=O)c2cc(F)c(N3CCN(C)CC3)cc21 | nt | i | i | -1.12 | 59.4* | -47.7*
Cc1cccc(-c2cc3nc(C)cc(NCCCN(C)C)n3n2)c1 | nt | i | i | -1.31 | 32.5* | -61.6*
Cc1cc(=O)n(C)c(=O)n1CCCCCCN1CCCC1 | nt | i | i | 0.22 | 43.6* | -33.7*
O=C(Nc1ccc([N+](=O)[O-])cc1)Nn1cnnc1 | -1.7 | i | i | -1.63 | nt | nt
c1ccc(SCCCCNC2CCCC2)cc1 | 9.2 | i | i | 0.87 | nt | nt
O=C(CCl)Nc1ccc(N=Nc2ccccc2)cc1 | nt | nt | nt | 1.19 | nt | nt
Cc1c(N2C(=O)/C(=C/c3ccccc3)SC2=S)c(=O)n(-c2ccccc2)n1C | -38.9 | i | i | 0.13 | nt | nt
CCN(CC)CCNc1nc2c(c(=O)n(C)c(=O)n2C)n1C/C=C(/C)Cl | -11.6 | i | i | -0.31 | 67.6* | -41.6*
COCCNc1nnc(SCC(=O)Nc2nnc(-c3ccccc3)o2)s1 | -5.2 | 6.6* | i | -0.96 | 4.5 | i
O=C(c1ccc([N+](=O)[O-])cc1)N1C=CC(C(F)(F)F)=NCC1 | -7.6 | i | i | -1.06 | nt | nt
O=C(NCc1ccco1)c1ccc2c(c1)S(=O)(=O)c1ccccc1C2=O | nt | 8.59* | i | 1.02 | 29.8* | i
O=C(CCC1CCN(C(=O)CC2=CCCCC2)CC1)NCc1ccc(F)cc1 | 5.5 | nt | nt | nt | nt | nt
Cc1cc(C)c2c(c1)/C(=N\N=c1\sc3ccccc3n1C)C(=O)N2 | 39.4 | i | i | -0.17 | 23.5* | i
Cn1cc(C(c2ccccc2OCC(=O)O)c2cn(C)c3ccccc23)c2ccccc21 | nt | i | i | 0.82 | nt | nt
CSc1ncccc1C(=O)OCC(=O)N(CC(C)C)c1c(N)n(Cc2ccccc2)c(=O)[nH]c1=O | -5.3 | i | i | 0 | nt | nt
CCN1CCN(Cc2ccc(NC(=O)c3ccc(C)c(NC(=O)c4nccn4C)c3)cc2C(F)(F)F)CC1 | -6.2 | i | i | 0.07 | nt | nt
CCN1CCN(c2nc3c(C)cccn3c(=O)c2C=C(C#N)C#N)CC1 | nt | 7.28* | i | 0.5 | 50.0* | -60.7*
COCCn1c(=S)[nH]c2cc(C(=O)NC3CCCCC3C)ccc2c1=O (configuration not stated) | -21.0 | nt | nt | nt | nt | nt
CCCCCC(=O)Cc1cc(O)cc2c1C(=O)Oc1cc(O)c(C(=O)O)c(CCCCC)c1O2 | nt | i | i | 0.39 | 30.1* | -49.6*
O=C(c1ccc(CS(=O)c2ccccc2Cl)o1)N1CCN(c2ccccc2)CC1 (configuration not stated) | nt | 6.36* | i | 1.27 | 16.6* | i
CC1CCN(S(=O)(=O)c2cn(CC(=O)N3CCN(c4cccc(C(F)(F)F)c4)CC3)cn2)CC1 | nt | i | i | 1.45 | nt | nt
SMILES | H9c2 TAG inh | CHT PAM | CHT inh | Kir21 inh | CHT activ conf | HEK293 MP dye
C/C(CC(=O)Nc1c(C)cc(C)cc1C)=N\NC(=O)Cc1ccccc1 | nt | i | i | 0.61 | nt | nt
FC(F)(F)c1ccc(N/N=C/c2cccnc2)nc1 | nt | i | i | -0.11 | nt | nt
N#Cc1ccc(-c2cn(-c3ccccc3)c3[n+]2CCCS3)cc1 | nt | 10.5* | i | 1.7 | 62.2* | -64.7*
CCOc1ccc2c(c1)C(C)=CC(C)(C)N2S(=O)(=O)c1ccc(C)cc1 | 14.2 | nt | nt | -0.97 | nt | nt
CCOC(=O)c1cnc2ccc(C(=O)OC)cc2c1Nc1cccc(C(=O)O)c1 | -3.2 | 10.7* | i | 1.78 | 74.8* | -74.4*
Cc1cc(Cn2ccnc2)c(C)cc1Cn1ccnc1 | nt | i | i | 0.27 | 45.1* | -40.8*
C=CC(=O)N(CCC)C(c1ccccc1)c1ccccc1OC (configuration not stated) | 26.7 | i | i | -1.09 | nt | nt
COCC(C)NC(=O)CCS(=O)(=O)c1nc(-c2ccc(OC)cc2)cc(C(F)(F)F)n1 (configuration not stated) | 18.7 | i | i | -0.56 | nt | nt
